The target of assay [1] is Protein kinase C gamma type (Homo sapiens) (UniProt P05129). The following applies: at 1 µM.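 Note: each value is an averaged percent inhibition of the enzyme.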
The target in assay [2] is T1, Protein kinase C iota type (Homo sapiens) (UniProt P41743).
T1 sequence (whole entry): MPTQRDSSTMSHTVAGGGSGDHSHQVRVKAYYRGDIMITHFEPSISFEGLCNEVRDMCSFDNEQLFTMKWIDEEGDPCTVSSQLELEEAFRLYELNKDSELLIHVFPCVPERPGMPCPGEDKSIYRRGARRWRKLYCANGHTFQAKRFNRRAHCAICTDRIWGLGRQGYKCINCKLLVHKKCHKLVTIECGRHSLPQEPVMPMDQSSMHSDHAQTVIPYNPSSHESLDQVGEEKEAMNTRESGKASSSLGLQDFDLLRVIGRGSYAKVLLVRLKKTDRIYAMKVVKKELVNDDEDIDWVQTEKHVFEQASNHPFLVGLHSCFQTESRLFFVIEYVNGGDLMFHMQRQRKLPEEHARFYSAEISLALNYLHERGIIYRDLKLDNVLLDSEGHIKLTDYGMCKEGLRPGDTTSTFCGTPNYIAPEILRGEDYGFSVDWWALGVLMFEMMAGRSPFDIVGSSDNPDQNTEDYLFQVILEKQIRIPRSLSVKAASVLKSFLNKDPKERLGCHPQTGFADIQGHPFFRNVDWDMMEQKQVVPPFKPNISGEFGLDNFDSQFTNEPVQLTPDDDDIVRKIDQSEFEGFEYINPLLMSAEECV
Particulars: at 0.1 µM.

The target in assay [3] is T1, Protein kinase C iota type (Homo sapiens). Particulars: at 1 µM.
The target in assay [4] is Protein kinase C theta type (Homo sapiens) (UniProt Q04759). Particulars: at 0.1 µM.
Chain of Protein kinase C theta type (Homo sapiens) (Q04759 whole entry, looked up): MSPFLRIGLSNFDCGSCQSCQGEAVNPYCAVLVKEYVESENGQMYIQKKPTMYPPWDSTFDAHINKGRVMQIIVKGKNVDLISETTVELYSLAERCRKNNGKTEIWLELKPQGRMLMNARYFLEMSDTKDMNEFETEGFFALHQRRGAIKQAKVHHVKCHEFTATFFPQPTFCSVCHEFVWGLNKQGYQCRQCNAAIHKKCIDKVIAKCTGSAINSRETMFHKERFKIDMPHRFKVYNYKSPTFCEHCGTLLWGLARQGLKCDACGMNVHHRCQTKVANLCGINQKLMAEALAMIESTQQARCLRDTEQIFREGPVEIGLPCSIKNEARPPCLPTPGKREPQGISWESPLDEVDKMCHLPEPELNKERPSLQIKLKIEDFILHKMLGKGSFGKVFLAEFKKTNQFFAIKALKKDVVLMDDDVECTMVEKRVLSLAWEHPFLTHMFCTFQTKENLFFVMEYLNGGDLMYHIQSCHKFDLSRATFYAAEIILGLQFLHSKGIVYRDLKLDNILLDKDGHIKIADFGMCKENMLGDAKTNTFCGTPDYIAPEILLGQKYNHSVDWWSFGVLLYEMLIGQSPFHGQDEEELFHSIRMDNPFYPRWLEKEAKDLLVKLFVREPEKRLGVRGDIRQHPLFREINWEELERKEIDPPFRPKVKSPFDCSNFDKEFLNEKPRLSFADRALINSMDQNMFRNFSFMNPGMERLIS
For assay [5] the target is unchanged. Particulars: at 1 µM.
The target in assay [6] is Protein kinase C beta type (Homo sapiens) (UniProt P05771). Particulars: at 0.1 µM.
Chain of Protein kinase C beta type (Homo sapiens) (P05771 2-671 limits assumed): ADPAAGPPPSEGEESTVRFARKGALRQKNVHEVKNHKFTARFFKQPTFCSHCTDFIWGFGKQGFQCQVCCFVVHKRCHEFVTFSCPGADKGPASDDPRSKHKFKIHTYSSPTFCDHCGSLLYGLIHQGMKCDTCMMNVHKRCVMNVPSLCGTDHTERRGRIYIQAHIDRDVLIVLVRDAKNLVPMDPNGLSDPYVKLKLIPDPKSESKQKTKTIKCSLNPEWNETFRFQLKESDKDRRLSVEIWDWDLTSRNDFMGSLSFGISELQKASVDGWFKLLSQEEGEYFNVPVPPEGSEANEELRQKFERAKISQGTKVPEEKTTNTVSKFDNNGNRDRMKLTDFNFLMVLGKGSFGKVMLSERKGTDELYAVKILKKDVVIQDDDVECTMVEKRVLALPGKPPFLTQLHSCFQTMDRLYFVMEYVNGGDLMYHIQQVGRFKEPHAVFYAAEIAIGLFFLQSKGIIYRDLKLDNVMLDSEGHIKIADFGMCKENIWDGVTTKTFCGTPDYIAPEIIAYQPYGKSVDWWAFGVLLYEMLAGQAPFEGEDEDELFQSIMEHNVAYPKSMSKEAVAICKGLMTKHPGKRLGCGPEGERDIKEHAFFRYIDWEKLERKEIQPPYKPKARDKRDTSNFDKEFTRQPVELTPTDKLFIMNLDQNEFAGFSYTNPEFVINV
Assay [7] shares this target. Particulars: at 1 µM.
For assay [8], the target named is T2, Serine/threonine-protein kinase D1 (Homo sapiens) (UniProt Q15139).
T2 sequence (whole entry): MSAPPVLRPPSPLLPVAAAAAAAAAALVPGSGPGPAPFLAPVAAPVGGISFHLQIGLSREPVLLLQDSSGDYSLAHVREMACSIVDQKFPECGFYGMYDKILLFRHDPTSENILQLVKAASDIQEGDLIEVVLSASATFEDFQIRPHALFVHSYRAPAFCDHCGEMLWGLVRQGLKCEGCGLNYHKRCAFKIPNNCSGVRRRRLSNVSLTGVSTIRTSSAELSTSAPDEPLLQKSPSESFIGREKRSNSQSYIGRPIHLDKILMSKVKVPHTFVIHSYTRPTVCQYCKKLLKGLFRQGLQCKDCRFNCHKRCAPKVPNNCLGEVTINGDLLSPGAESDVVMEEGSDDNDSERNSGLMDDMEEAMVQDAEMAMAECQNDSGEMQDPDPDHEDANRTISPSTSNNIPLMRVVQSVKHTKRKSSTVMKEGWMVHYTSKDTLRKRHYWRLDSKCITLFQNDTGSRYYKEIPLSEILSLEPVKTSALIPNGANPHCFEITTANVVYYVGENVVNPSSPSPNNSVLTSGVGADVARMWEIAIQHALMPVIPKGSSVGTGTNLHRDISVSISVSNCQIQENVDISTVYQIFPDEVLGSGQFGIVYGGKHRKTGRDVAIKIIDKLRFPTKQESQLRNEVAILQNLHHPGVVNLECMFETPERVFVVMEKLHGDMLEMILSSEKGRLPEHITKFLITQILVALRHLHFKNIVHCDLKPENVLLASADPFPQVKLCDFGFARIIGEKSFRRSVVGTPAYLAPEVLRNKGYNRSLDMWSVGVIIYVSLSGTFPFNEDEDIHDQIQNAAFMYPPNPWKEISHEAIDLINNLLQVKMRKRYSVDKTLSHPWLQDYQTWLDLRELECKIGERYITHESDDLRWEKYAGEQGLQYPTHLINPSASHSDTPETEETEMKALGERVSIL
Particulars: at 0.1 µM.

Assay [9] addresses T2, Serine/threonine-protein kinase D1 (Homo sapiens). Particulars: at 1 µM.
Assay [10] deals with T3, Serine/threonine-protein kinase D2 (Homo sapiens) (UniProt Q9BZL6).
T3 sequence (whole entry): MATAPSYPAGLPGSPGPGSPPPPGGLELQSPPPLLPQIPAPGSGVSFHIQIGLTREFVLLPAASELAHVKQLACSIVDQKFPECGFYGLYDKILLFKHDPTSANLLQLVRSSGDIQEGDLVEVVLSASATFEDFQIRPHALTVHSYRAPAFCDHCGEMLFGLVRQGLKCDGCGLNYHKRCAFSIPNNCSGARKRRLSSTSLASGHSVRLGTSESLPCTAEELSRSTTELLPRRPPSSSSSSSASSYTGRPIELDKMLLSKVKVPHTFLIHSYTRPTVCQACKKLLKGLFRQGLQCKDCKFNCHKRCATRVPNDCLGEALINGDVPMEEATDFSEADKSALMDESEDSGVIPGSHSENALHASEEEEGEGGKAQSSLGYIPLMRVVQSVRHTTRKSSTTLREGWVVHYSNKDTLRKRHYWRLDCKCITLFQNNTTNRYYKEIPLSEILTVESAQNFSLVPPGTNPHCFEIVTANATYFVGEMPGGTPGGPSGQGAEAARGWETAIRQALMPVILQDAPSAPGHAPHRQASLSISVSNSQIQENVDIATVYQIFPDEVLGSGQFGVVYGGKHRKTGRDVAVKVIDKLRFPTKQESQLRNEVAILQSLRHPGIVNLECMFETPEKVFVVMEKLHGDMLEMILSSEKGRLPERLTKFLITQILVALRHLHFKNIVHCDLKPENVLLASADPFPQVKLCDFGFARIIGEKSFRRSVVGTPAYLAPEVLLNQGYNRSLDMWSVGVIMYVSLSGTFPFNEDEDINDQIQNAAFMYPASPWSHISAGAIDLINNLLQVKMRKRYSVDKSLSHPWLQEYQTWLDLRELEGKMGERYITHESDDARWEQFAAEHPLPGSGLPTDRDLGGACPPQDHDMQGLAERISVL
Particulars: at 0.1 µM.

The target of assay [11] is T3, Serine/threonine-protein kinase D2 (Homo sapiens). Particulars: at 1 µM.
Assay [12] concerns the target T4, Serine/threonine-protein kinase D3 (Homo sapiens) (UniProt O94806).
T4 sequence (whole entry): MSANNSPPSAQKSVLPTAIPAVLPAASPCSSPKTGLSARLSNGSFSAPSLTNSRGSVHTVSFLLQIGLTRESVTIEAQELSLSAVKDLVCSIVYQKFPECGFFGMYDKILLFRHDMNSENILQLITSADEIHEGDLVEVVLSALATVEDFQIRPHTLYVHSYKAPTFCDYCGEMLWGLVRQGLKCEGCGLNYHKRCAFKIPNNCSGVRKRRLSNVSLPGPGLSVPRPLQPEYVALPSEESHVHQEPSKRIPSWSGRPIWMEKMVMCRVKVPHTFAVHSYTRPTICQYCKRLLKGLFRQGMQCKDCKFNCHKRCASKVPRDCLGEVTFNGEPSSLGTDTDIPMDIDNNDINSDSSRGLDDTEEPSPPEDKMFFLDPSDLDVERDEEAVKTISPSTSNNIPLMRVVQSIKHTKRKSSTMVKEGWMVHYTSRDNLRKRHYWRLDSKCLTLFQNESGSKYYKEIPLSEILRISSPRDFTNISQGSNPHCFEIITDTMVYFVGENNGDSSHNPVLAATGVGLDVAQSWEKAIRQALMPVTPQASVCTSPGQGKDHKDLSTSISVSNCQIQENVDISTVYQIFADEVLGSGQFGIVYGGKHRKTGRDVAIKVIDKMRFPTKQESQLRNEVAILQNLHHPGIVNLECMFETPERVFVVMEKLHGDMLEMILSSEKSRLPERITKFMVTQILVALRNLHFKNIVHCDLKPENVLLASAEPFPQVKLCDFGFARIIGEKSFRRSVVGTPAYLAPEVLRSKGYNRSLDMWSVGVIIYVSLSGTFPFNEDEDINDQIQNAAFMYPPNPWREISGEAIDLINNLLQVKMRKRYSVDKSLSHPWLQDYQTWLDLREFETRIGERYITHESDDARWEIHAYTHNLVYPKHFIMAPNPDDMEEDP
The following applies: at 0.1 µM.

Assay [13] has as its target T4, Serine/threonine-protein kinase D3 (Homo sapiens). Particulars: at 1 µM.
The target in assay [14] is T5, cGMP-dependent protein kinase 1 (Homo sapiens) (UniProt Q13976).
T5 sequence (whole entry): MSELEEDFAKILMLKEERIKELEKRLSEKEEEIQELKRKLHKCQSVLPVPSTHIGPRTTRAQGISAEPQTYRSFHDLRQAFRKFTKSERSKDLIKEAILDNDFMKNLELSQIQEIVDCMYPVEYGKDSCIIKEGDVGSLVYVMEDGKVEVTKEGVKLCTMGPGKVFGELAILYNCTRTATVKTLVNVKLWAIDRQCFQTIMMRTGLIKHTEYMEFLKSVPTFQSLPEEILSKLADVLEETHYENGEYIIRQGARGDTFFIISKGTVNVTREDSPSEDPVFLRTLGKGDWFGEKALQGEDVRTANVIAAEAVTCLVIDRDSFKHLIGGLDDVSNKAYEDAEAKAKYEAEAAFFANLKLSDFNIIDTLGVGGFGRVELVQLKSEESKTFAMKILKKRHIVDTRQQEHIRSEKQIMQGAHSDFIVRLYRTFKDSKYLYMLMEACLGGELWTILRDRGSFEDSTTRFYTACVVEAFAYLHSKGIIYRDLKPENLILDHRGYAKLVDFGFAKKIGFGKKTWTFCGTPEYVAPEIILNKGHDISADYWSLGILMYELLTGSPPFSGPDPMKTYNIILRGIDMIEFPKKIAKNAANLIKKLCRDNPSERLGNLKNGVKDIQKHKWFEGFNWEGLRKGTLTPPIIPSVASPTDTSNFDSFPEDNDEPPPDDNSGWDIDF
Particulars: at 0.1 µM.

Assay [15] addresses T5, cGMP-dependent protein kinase 1 (Homo sapiens). Particulars: at 1 µM.
In assay [16] the target is T6, cGMP-dependent protein kinase 2 (Homo sapiens) (UniProt Q13237).
T6 sequence (whole entry): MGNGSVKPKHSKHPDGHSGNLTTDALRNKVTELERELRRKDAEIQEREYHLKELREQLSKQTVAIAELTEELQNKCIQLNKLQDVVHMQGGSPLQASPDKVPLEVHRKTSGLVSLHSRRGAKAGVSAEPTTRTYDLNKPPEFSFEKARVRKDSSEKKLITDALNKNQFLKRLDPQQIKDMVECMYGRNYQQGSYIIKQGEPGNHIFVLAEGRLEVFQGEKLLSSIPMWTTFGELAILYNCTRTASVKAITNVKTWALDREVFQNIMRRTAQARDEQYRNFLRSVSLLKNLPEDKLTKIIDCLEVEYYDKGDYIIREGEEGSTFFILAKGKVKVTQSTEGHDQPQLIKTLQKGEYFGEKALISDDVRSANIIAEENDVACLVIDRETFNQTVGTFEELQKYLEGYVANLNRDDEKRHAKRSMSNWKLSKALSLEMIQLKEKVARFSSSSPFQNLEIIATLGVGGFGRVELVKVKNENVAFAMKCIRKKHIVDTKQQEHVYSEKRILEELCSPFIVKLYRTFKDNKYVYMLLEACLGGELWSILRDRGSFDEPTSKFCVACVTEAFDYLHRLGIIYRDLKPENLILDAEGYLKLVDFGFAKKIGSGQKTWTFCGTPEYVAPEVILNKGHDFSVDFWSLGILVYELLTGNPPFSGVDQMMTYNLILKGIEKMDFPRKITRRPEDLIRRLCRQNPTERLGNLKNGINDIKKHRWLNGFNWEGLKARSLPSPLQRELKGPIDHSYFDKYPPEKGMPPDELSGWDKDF
Particulars: at 0.1 µM.

Assay [17] deals with T6, cGMP-dependent protein kinase 2 (Homo sapiens). Particulars: at 1 µM.
Assay [18] addresses T7, cAMP-dependent protein kinase catalytic subunit PRKX (Homo sapiens) (UniProt P51817).
T7 sequence (whole entry): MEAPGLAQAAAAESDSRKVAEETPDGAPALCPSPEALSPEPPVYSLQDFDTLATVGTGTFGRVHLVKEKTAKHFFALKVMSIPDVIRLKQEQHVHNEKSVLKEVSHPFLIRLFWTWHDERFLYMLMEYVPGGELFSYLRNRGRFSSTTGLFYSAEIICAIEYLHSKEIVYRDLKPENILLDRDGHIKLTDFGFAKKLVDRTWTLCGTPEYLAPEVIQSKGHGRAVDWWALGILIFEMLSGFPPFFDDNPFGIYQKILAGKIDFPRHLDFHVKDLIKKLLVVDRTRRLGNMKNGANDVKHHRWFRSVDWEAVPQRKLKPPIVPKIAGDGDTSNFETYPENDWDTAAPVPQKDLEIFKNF
Particulars: at 0.1 µM.

For assay [19], the target named is T7, cAMP-dependent protein kinase catalytic subunit PRKX (Homo sapiens). The following applies: at 1 µM.
In assay [20] the target is Rho-associated protein kinase 1 (Homo sapiens) (UniProt Q13464). The following applies: at 0.1 µM.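 Note: values are mean percent inhibition of ROCK1.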
Chain of Rho-associated protein kinase 1 (Homo sapiens) (Q13464 2-1354 limits assumed): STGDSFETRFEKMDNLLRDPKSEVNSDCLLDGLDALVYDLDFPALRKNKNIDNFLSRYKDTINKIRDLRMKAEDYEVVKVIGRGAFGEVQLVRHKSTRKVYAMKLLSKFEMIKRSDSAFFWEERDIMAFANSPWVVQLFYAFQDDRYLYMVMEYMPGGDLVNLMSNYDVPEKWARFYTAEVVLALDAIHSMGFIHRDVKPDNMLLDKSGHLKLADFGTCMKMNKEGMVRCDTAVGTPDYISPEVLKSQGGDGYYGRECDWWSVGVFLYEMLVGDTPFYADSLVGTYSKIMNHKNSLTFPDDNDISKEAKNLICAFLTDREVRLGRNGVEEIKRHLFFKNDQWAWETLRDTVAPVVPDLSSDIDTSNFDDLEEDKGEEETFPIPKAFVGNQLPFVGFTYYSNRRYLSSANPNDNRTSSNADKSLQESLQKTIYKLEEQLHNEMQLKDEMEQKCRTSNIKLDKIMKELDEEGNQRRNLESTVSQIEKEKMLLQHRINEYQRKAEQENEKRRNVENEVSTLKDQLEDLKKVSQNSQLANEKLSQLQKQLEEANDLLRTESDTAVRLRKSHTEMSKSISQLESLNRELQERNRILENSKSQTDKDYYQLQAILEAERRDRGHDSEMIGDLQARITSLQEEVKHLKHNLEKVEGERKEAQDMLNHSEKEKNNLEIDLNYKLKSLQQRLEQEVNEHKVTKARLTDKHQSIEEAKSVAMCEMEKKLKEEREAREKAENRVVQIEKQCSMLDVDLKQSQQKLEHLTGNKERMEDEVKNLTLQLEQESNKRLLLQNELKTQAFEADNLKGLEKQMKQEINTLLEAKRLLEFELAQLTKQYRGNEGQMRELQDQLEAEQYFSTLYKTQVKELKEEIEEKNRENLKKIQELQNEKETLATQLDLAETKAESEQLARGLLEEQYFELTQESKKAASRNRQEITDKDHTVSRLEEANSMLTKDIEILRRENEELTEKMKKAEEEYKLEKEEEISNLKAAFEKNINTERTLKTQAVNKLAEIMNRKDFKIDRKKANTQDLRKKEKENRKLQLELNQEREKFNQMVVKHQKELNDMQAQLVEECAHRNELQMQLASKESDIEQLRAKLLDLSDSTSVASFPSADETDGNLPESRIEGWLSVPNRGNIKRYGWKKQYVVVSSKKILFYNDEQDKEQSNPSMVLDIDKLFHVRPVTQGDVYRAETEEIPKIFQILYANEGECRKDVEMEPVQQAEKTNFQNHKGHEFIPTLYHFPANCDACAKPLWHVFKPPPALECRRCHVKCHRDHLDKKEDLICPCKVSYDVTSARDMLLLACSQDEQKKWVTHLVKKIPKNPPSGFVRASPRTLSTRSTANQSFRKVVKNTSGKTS

As to `COc1cccc(-n2ncc3c(N/N=C/c4ccc(F)cc4)ncnc32)c1`, the inhibition in [1] turned out to be 2.6%; in [2], 1.87%; in [3] it was 1.45%; in assay [4], 2.53%; in [5] it was 4.19%; in assay [6], 2.56%. In addition, the inhibition stood at 0.22% in assay [7]; 3.64% in assay [8]; 4.89% in assay [9]; 3.35% in assay [10]; 3.35% in [11]; 4.25% in assay [12]. For the same compound, the inhibition in assay [13] turned out to be 4.06%; in assay [14] it was 1.9%; in assay [15], 4.15%; in [16], 2.19%; in assay [17], 2.67%; in [18], 2.4%. Also, the results for the inhibition in [19] and in [20] were 4.79% and 1%, respectively.

A word on the inhibition: it is the percentage by which the read-out fell short of the control. A higher inhibition goes with strong suppression.

The values above are taken from ChEMBL document CHEMBL1961873, “Compounds: GSK PKIS; Assays: Nanosyn kinase panel” (2012).
